CHRM1 PAM: positive allosteric modulators of human M1 muscarinic receptor; P11229; CHO-K1 hM1, Fluo-8 calcium fluorescence, ACh EC20; 0% = ACh EC20, 100% = maximal ACh; activation, % at 3 µM; hit rate 0.088% among 360,000; AID 588819; in the data active means activation above about 19%, passing the limit was not always enough
Target sequence (P11229 whole entry, looked up): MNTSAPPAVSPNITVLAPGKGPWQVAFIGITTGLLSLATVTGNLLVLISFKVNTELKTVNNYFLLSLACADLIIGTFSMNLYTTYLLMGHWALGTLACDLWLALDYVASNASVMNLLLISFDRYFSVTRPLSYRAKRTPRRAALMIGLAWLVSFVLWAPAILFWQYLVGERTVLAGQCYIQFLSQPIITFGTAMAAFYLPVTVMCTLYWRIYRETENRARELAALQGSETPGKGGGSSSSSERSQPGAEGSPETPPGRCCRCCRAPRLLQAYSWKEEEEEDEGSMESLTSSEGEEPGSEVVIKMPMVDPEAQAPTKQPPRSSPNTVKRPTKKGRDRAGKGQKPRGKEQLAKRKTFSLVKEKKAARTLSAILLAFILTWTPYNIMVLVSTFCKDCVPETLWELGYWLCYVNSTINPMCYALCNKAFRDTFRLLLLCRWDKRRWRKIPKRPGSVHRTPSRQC
M1 ag parental: M1 agonist counterscreen hit in parental CHO-K1 cells; Fluo-8 calcium fluorescence; scaled to maximal ATP response, vehicle zero; activation, % at 3 µM; hit rate 0.48% among 360,000; in the data active means activation above about 15%;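 further: untransfected CHO-K1 host cells lacking M1 receptor as counterscreen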
M1 antag: antagonists of human M1 muscarinic receptor | P11229 | CHO-K1 hM1, Fluo-8 calcium fluorescence, ACh EC80 antagonist | inhibition, % at 3 µM | hit rate 1.3% among 360,000 | AID 588852;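 active means percent inhibition above its own plate's cutoff, namely the mean of that plate's compound wells plus 3 SD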;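 further: peak over basal fluorescence ratio during 140 s after agonist addition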
CHO-K1 Ca antag: counter-screen for M1 antagonists: effect in parental CHO-K1 cells; ATP-induced calcium, Fluo-8 fluorescence; inhibition, % at 3 µM; hit rate 0.6% among 360,000;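 active means inhibition above a per-plate cutoff, the plate's mean sample inhibition plus 3 SD, cut at about 24% in these data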
M1 PAM parental: counter-screen for M1 PAMs: effect in parental CHO-K1 cells; ATP EC20, Fluo-8 calcium fluorescence; 0% at ATP EC20, 100% at ATP max; hit rate 0.02% among 360,000; activation, % at 3 µM; AID 602247;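 active means activation above the run cutoff, the mean activation of all test compounds plus 3 SD, cut at about 40% in these data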;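 further: peak over basal fluorescence ratio in a 140 s read after ATP addition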
CHRM1 agonist: activates human CHRM1 receptor | AID 588814 | hit rate 0.33% among 360,000 | P11229 | CHO-K1 hM1, Fluo-8 calcium fluorescence, agonist mode; 0% DMSO, 100% acetylcholine EC100 | activation, % at 3 µM;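 active means activation above the run's mean compound activation plus 3 SD, cut at about 16% in these data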;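 further: peak over basal fluorescence ratio within a 140 s kinetic read after compound addition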
Hits are given with their value; i = inactive; nt = not tested or not shown. Hits are enriched below; roughly 2.4% of the tested compounds scored in any of these assays.

SMILES	CHRM1 PAM	M1 ag parental	M1 antag	CHO-K1 Ca antag	M1 PAM parental	CHRM1 agonist
CCOC(=O)c1cc2sccc2n1CC(=O)OC(C)C	18.6	i	i	i	i	i
CC(C)(C)c1ccc(OCCCN2CCCC2)cc1	i	i	i	i	i	i
Oc1ccc(C[C@H]2CNC(=S)N2CC2CCCN2C[C@H](Cc2ccc(O)cc2)N2C[C@H](Cc3ccccc3)N(CCc3ccccc3)C2=S)cc1 (stereo partly drawn)	i	i	i	i	i	i
N#Cc1ccc(NC(=O)Nc2ccc(Oc3ccc(NC(=O)Nc4ccc(C#N)cc4)cc3)cc2)cc1	i	i	i	i	i	i
Cc1ccc(S(=O)(=O)N2CCN(C(=O)N3CCCCC3)CC2)c(C)c1	i	i	i	i	i	i
COc1ccc(OCC(=O)OC2CCN(C)CC2)cc1	i	i	i	i	i	i
CCCCNC(=O)C1(C)CCCCN1Cc1ccccc1-c1ccccc1 (stereo not drawn)	i	i	31.2	i	i	i
NCCC(=O)N1c2ccccc2Sc2ccccc21	i	i	41.3	i	i	i
O=C(Nc1ccccc1-c1ccccc1)NC1CC2CCCC(C1)N2Cc1ccc(F)cc1 (stereo not drawn)	i	i	98	i	i	i
CCCOc1ccc(C(=O)NC(=S)NNC(=O)c2c(-c3ccccc3)noc2C)cc1	i	33	62	i	i	97
Cc1ccc2[nH]cc(C(=O)CN3CCN(c4ccccc4F)CC3)c2c1	i	16	i	i	i	i
CSC1=NSC2=NC(=O)/C(=C\c3ccc(OC(=O)c4ccco4)cc3)C(=N)N12	i	i	i	i	i	i
CC(=O)N1CCN(S(=O)(=O)c2c(C)n(C)c(=O)n(C)c2=O)CC1	i	i	i	i	i	i
CCOc1cc(S(=O)(=O)NCCCN2CCOCC2)c(C)cc1C	i	i	i	i	i	i
Cc1cnc(C(=O)OCC(=O)Nc2ccccc2[N+](=O)[O-])cn1	i	i	i	i	i	i
O=C(CC1C(=O)NCCN1Cc1cccc(F)c1)NC1CCCCC1 (stereo not drawn)	i	i	i	i	i	i
Cc1ccccc1CN1CCN(CC(=O)NCCCN2CCN(c3ccc(F)cc3)CC2)C1=O	i	i	i	29	i	i
COC(=O)c1ccc(CSc2nc3ccccc3c(=O)n2Cc2ccco2)o1	i	i	36.0	i	i	i
NS(=O)(=O)c1ccc(CCNC(=O)C(=O)NCC2OCCN2C(=O)c2ccc3c(c2)OCO3)cc1 (stereo not drawn)	i	i	i	29	i	i
COc1ccc(CCNC(=O)c2cc3sc(Cl)cc3n2C)cc1OC	i	i	i	24.1	i	i
Cc1sc2ncnc(SCC(=O)N3CCCC(C(F)(F)F)C3)c2c1C (stereo not drawn)	i	i	i	i	i	i
CCOc1ccc(-c2c(C(=O)N/N=C/c3ccsc3)nnn2-c2nonc2N)cc1	i	i	i	i	i	28
CCc1nc2ccc(C(=O)NCCN3CCCC3)cn2c1N(C)Cc1ccc(OC)cc1	i	i	45	i	i	i
O=C(COC(=O)C1=COCCO1)Nc1cc(C(F)(F)F)ccc1Cl	i	i	i	i	i	i
C[C@@H]1COc2cc(N3CC[C@H](O)C3)ccc2S(=O)(=O)N1	nt	i	nt	i	i	nt
SMILES	CHRM1 PAM	M1 ag parental	M1 antag	CHO-K1 Ca antag	M1 PAM parental	CHRM1 agonist
O=c1[nH]c(-c2ccccc2)nc(CN2CCCCC2)c1O	29	i	i	i	i	i
COc1cc(NC(=O)c2ccco2)c(OC)cc1NC(=O)Nc1ccccc1Cl	i	i	30.4	i	i	i
Cc1ccc(S(=O)(=O)N2CCC[C@H]2C(=O)OCc2nc3ccccc3s2)cc1	i	i	i	i	i	i
COc1ccc(CC(=O)NNC(=O)c2nn(Cc3ccccc3)c(=O)c3ccccc23)cc1OC	i	i	i	i	i	i
CCOC(=O)C1CCN(C(=O)c2[nH]c(C(F)(F)F)nc2-c2ccccc2)CC1	i	i	i	i	i	i
O=C1N(c2ccccc2)C[C@@H]2C[C@@H](c3cccc4c3OCO4)N3CCC[C@@]123	i	i	49	i	i	i
CCN(Cc1nc(-c2ccc(OC)c(OC)c2)no1)C(=O)c1ccoc1C	i	i	i	i	i	i
CC1(c2ccc([N+](=O)[O-])cc2)NC(=O)N(CC(=O)c2ccc3c(c2)OCO3)C1=O (stereo not drawn)	i	30	i	i	i	37
CCC(C(=O)c1ccc2ncccc2c1)c1ccccc1 (stereo not drawn)	i	i	35	i	i	i
CC1CN(CC(O)COC(c2ccc(Cl)cc2)c2ccc(Cl)cc2)CC(C)O1 (stereo not drawn)	i	i	i	i	i	i
O=C(COC(=O)c1ccc(Cl)c(S(=O)(=O)N2CCCCC2)c1)NCCc1ccccc1	i	i	i	25	i	i
CCCOc1ccc(-c2c(C(=O)N/N=C/c3ccc(OCC)cc3)nnn2-c2nonc2N)cc1	i	i	i	26	i	i
CCCNc1c(NS(=O)(=O)c2ccc3c(c2)CCCC3)c(=O)oc2ccccc12	i	i	i	i	i	i
CC[C@@]1(C(=O)OC)N[C@H](CN(C)S(=O)(=O)c2ccc(F)cc2)[C@@H]2C(=O)N(C)C(=O)[C@@H]21	i	i	i	i	i	i
CCN1CCN(c2ccc(N3CCN(S(=O)(=O)c4ccc(C)c([N+](=O)[O-])c4)CC3)nn2)CC1	i	i	29	i	i	i
Cc1ccc(S(=O)(=O)c2cn(C)c3cc(N4CCN(C)CC4)c(F)cc3c2=O)c(C)c1	i	i	i	i	i	i
CN(Cc1ccccc1)C(=O)CN1C(=O)COc2ccc(S(=O)(=O)N3CCCC3)cc21	i	i	i	i	i	i
Cc1ccc2nc(-c3ccccc3)cc(C(=O)N(C)CC(=O)Nc3ccccc3Br)c2c1	i	i	i	i	i	i
COC(=O)c1ccn(CSc2c(F)c(F)cc(F)c2F)n1	i	i	i	i	i	i
c1ccc(C2[C@H]3CN(CC4CCCCC4)[C@H](c4ccccc4)C34CC2(c2cccnc2)C4)cc1 (stereo partly drawn)	i	i	74	i	i	i
COC(=O)c1ccc(CSc2nc3ccccc3c(=O)n2CC(C)C)o1	i	i	i	i	i	i
O=C1/C(=C\c2cc(Cl)c(O)c(Cl)c2)SC(=S)N1Cc1ccccc1	i	16	54	i	i	51
